# Reference: ChEMBL document CHEMBL3988442, “University of Dundee, Small-Polar-MMV Screening Library” (2021)
# The campaign covered roughly 69,000 compounds. About 1,000 (1.4%) showed an effect of 50% or more. For the sample, strong results were picked, then their nearest neighbours and some compounds at random.
# Test system: Leishmania donovani
# Assay: Leishmania intramacrophage assay
# Format: functional, organism-based
# Parameters: scale not given: in the data most compounds retested in dose-response had high values
structure (smiles),measurement,setting,value
CSc1ncnc(NCc2cccs2)c1C#N,Percent Effect,"30.3 µM, […]",10.2%
COCCCN1Cc2cccc(NC(=O)c3ccccc3C)c2C1,Percent Effect,"30.3 µM, […]",-0.887%
O=C(NCc1ccco1)[C@H]1CC[C@@H]2[C@@H](CCN2Cc2nccs2)O1.O=C(O)C(F)(F)F,Percent Effect,"30.3 µM, […]",-4.08%
COCC[C@]1(O)CCN(Cc2nc(C(C)C)cs2)C[C@H]1C,Percent Effect,"30.3 µM, […]",-0.9404%
COCCN(Cc1sccc1C)Cc1nccn1CCOC,Percent Effect,"30.3 µM, […]",16.06%
COCCn1ccnc1CN(Cc1ccccn1)Cc1sccc1C,Percent Effect,"30.3 µM, […]",60.02%
COCCN(Cc1ccccn1)Cc1sccc1C,Percent Effect,"30.3 µM, […]",0.646%
CS(=O)(=O)c1ccccc1-n1cc(NC(=O)CC2C=CCC2)cn1 (stereo not drawn),Percent Effect,"30.3 µM, […]",4.466%
CN(CC(=O)Nc1cnn(-c2ccccc2S(C)(=O)=O)c1)C1CC1,Percent Effect,"30.3 µM, […]",52.47%
CC(C)(C)CC(=O)Nc1cnn(-c2ccccc2S(C)(=O)=O)c1,Percent Effect,"30.3 µM, […]",13.51%
CC(C)c1cc(=O)[nH]c(-c2ccccc2CN2CCCCCC2)n1,Percent Effect,"30.3 µM, […]",1.494%
CCCc1nc2c(c(C)c(C)n2Cc2ccccn2)c(N)c1CC,Percent Effect,"30.3 µM, […]",98.46%
CCCc1nc2c(c(C)c(C)n2Cc2ccncc2)c(N)c1CC,Percent Effect,"30.3 µM, […]",13.89%
Cc1c(C)n(Cc2ccncc2)c2nc3c(c(N)c12)CCCC3,Percent Effect,"30.3 µM, […]",9.739%
Cc1c(C)n(Cc2ccccn2)c2nc3c(c(N)c12)CCCC3,Percent Effect,"30 µM, 30.03 µM",-5.276%
CCc1nc2c(c(C)c(C)n2Cc2cccnc2)c(N)c1C,Percent Effect,"30.3 µM, […]",13.69%
CCCc1nc2c(c(C)c(C)n2Cc2cccnc2)c(N)c1CC,Percent Effect,"30.3 µM, […]",64.41%
O=C(Cc1ccon1)N1CCN(c2ccc(F)cc2Cl)CC1,Percent Effect,"30.3 µM, […]",4.988%
CNC(=O)c1cnn2c(C3CCCN3C)ccnc12 (stereo not drawn),Percent Effect,"30.3 µM, […]",-0.3512%
CCN1CCC2(CCN(c3ncccn3)CC2)C1=O.O=C(O)C(F)(F)F,Percent Effect,"30.3 µM, […]",-8.891%
Cc1cc(C(=O)NCC(C)C)nn1C,Percent Effect,"30.3 µM, […]",3.079%
Cc1ccc(F)c(OC2CCCN(c3cnn(C)c3)C2=O)c1 (stereo not drawn),Percent Effect,"30.3 µM, […]",1.572%
CN(Cc1nccn1C)S(=O)(=O)Cc1cccc(C#N)c1,Percent Effect,"30.3 µM, […]",3.121%
Cc1c[nH]c(C2CCCN(Cc3ccccc3C(=O)O)C2)n1.O=CO (stereo not drawn),Percent Effect,"30.3 µM, […]",-7.994%
CC(=O)N1CCCN(C(=O)NCCNc2cnccn2)CC1,Percent Effect,30 µM,10.17%
CCc1ccc(CN2C[C@@H]3OCCN(c4ccnc(N(C)C)n4)[C@@H]3C2)o1.O=C(O)C(F)(F)F,Percent Effect,"30 µM, 30.03 µM",55.16%
Cc1cccc(CN2C[C@@H]3OCCN(c4ccnc(N(C)C)n4)[C@@H]3C2)c1.O=C(O)C(F)(F)F,Percent Effect,"30.3 µM, […]",-2.723%
CN(C)c1nccc(N2CCO[C@H]3CN(Cc4nccn4C)C[C@H]32)n1.O=C(O)C(F)(F)F,Percent Effect,"30.3 µM, […]",22.89%
CCc1cc(CNC(=O)C2CCCN(C(=O)NCC(C)C)C2)[nH]n1 (stereo not drawn),Percent Effect,"30.3 µM, […]",-11.81%
Cc1ccc(-c2nc(CN3CCc4nn(C)c(=O)cc4C3)co2)cc1,Percent Effect,"30 µM, 30.03 µM",21.01%
CCn1nc2c(cc1=O)CN(Cc1coc(-c3ccccc3)n1)CC2,Percent Effect,"30.3 µM, […]",51.53%
Cn1nc2c(cc1=O)CN(Cc1coc(-c3ccccc3)n1)CC2,Percent Effect,"30.3 µM, […]",18.82%
Nc1cc2c(nn1)CCN(C(=O)CC1CCCCC1)C2,Percent Effect,30 µM,25.14%
CCOC(=O)C1(CCOC)CCCN(Cc2nccn2CC)C1 (stereo not drawn),Percent Effect,"30.3 µM, […]",-5.772%
CCOC(=O)C1(Cc2ccccc2)CCCN(Cc2nccn2CC)C1 (stereo not drawn),Percent Effect,"30.3 µM, […]",51.2%
CCOC(=O)C1(Cc2cccc(OC)c2)CCCN(Cc2ncc[nH]2)C1 (stereo not drawn),Percent Effect,"30.3 µM, […]",-0.9604%
CN(C)C(=O)CNC(=O)c1ccc(Cl)cc1F,Percent Effect,"30 µM, 30.03 µM",-10.55%
Br.O=C(CN(C1=NCCCC1)c1ccccc1)c1ccccc1,Percent Effect,"30 µM, 30.03 µM",-5.499%
Br.Cc1ccc(N(CC(=O)c2ccc(Br)cc2)C2=NCCCCC2)cc1,Percent Effect,"30 µM, 30.03 µM",57.51%
COc1ccc(CN(Cc2c[nH]cn2)CC2CCCO2)c(OC)c1.O=C(O)CC(O)(CC(=O)O)C(=O)O (stereo not drawn),Percent Effect,"30.3 µM, […]",20.29%
Cc1noc(C)c1CN1CCc2ncnc(-c3cccnc3)c2CC1.O=C(O)C(F)(F)F.O=C(O)C(F)(F)F,Percent Effect,"30.3 µM, […]",26.97%
Cc1sc2ncnc(N3CCC(N(C)Cc4cnn(C)c4)CC3)c2c1C,Percent Effect,"30.3 µM, […]",50.06%
Cc1cc2c(N3CCC(N(C)CCc4cnn(C)c4)CC3)ncnc2s1,Percent Effect,"30.3 µM, […]",2.228%
Cc1cc2c(N3CCC(N(C)Cc4cnn(C)c4)CC3)ncnc2s1,Percent Effect,"30.3 µM, […]",31.66%
Cc1oc(C)c(C(=O)Nc2ccccn2)c1C,Percent Effect,"30.3 µM, […]",0.1995%
Cc1cc(N2CCc3c(ncn3C)C2)n2nc(C(F)(F)F)nc2n1,Percent Effect,"30.3 µM, […]",17.99%
COCCn1cncc1CN1CCCC(C)(c2ccccc2)C1 (stereo not drawn),Percent Effect,"30.3 µM, […]",-2.364%
CC1(c2ccccc2)CCCN(Cc2cncn2C2CCCC2)C1 (stereo not drawn),Percent Effect,"30.3 µM, […]",95.34%
CC1(c2ccccc2)CCCN(Cc2cncn2C2CC2)C1 (stereo not drawn),Percent Effect,"30.3 µM, […]",33.62%
Cc1ccc(C2(CN(C)Cc3snnc3C)CCNCC2)nc1,Percent Effect,"30.3 µM, […]",37.33%
Cc1ccc(C2(CN(C)Cc3c(C)nn(C)c3C)CCNCC2)nc1,Percent Effect,"30.3 µM, […]",37.1%
Cc1ccc(C2(CN(C)Cc3sccc3C)CCNCC2)nc1,Percent Effect,"30.3 µM, […]",56.47%
Cc1cccc(-c2noc(CN3CCCC(Cn4cncn4)C3)n2)c1 (stereo not drawn),Percent Effect,"30 µM, 30.03 µM",23.08%
CC(C)c1cncnc1N1CC[C@H](N2CCOCC2)[C@H](CCCO)C1,Percent Effect,"30.3 µM, […]",26.26%
CCc1ccc(C2CC(=O)Nc3cc(OC)c(NS(C)(=O)=O)cc32)o1 (stereo not drawn),Percent Effect,"30.3 µM, […]",-14.18%
CCc1ccc(C2CC(=O)Nc3cc(NS(C)(=O)=O)ccc32)o1 (stereo not drawn),Percent Effect,"30.3 µM, […]",14.16%
CCCC(=O)Nc1cc2c(cc1OC)NC(=O)CC2c1ccc(CC)o1 (stereo not drawn),Percent Effect,"30.3 µM, […]",77.7%
Cc1cc(CN2CCN(Cc3cc(C#N)ccc3F)CC2)no1,Percent Effect,"30.3 µM, […]",28.56%
Cc1ccnc(OC[C@@]23CCO[C@@H]2CCN(c2ncc(F)cn2)C3)n1.O=C(O)C(F)(F)F,Percent Effect,"30.3 µM, […]",22.41%
CC(CN1CCCC1=O)NC(=O)c1cc(Cl)c2c(c1)OCO2 (stereo not drawn),Percent Effect,"30.3 µM, […]",-42.28%
O=C(N[C@@H]1CCNC[C@H]1O)c1ccc(F)c(F)c1,Percent Effect,"30.3 µM, […]",-28.62%
O=C(N[C@@H]1CCNC[C@H]1O)c1ccc(-c2ccc(F)cc2)cc1,Percent Effect,"30.3 µM, […]",72.82%
O=C(N[C@@H]1CCNC[C@H]1O)c1ccc(F)c(Cl)c1,Percent Effect,"30 µM, 30.03 µM",13.21%
Cc1nc(CN2CCOC(Cn3cccn3)C2)nc2ccccc12 (stereo not drawn),Percent Effect,30 µM,18.44%
Cc1nn(C)c2nc(N3CCC(C(O)Cc4ccccc4)CC3)sc12 (stereo not drawn),Percent Effect,"30.3 µM, […]",58.21%
Cc1nc(N)sc1C(=O)N1CCC(C(O)Cc2ccccc2)CC1 (stereo not drawn),Percent Effect,"30.3 µM, […]",8.209%
Cc1nn(C)c2nc(N3CCC(C(O)c4nccn4C)CC3)sc12 (stereo not drawn),Percent Effect,"30.3 µM, […]",-0.9674%
Cc1ccc(N2CCC(C(O)Cc3ccccc3)CC2)nn1 (stereo not drawn),Percent Effect,"30.3 µM, […]",17.05%
Cc1nn(C)c2nc(N3CCN(Cc4nccn4C)CC3)sc12,Percent Effect,"30.3 µM, […]",15.9%
Cc1nn(C)c2nc(N3CCC(C(O)c4ccccn4)CC3)sc12 (stereo not drawn),Percent Effect,"30.3 µM, […]",50.06%
CN(C)C[C@@H]1CN(C(=O)Cc2ccc3ccccc3c2)C[C@@H]1CO,Percent Effect,"30.3 µM, […]",-3.237%
CC(C)N1CC2(CCC1=O)CCN(C(=O)c1cc(F)ccc1Cl)CC2,Percent Effect,"30.3 µM, […]",18%
COc1ccc(CCNC(=O)CN2CCOCS2(=O)=O)cc1,Percent Effect,"30.3 µM, […]",0.9024%
CCc1noc(C2CCCCN2C(=O)c2ccc3c(c2)OCO3)n1 (stereo not drawn),Percent Effect,"30.3 µM, […]",61.74%
CCc1noc(C2CCCCN2C(=O)c2ccccc2)n1 (stereo not drawn),Percent Effect,"30.3 µM, […]",-11.89%
CCc1noc(C2CCCCN2C(=O)c2cccnc2)n1 (stereo not drawn),Percent Effect,"30.3 µM, […]",-10.93%
O=C1C(CS(=O)(=O)Nc2ccc(Br)cc2)=NC(=O)n2cccc21,Percent Effect,"30.3 µM, […]",-27.67%
CCc1noc(CN(CC)C(=O)c2ccc3ncsc3c2)n1,Percent Effect,"30.3 µM, […]",-21.19%
CN(Cc1n[nH]c(=O)n1CCc1ccccc1F)S(C)(=O)=O,Percent Effect,"30.3 µM, […]",22.43%
COc1cccc2c1OCC(C(=O)N1CCN(CCS(C)(=O)=O)CC1)C2 (stereo not drawn),Percent Effect,"30.3 µM, […]",2.664%
Fc1ccc(CN2CCCC3(CCN(Cc4ncc[nH]4)C3)C2)cc1F (stereo not drawn),Percent Effect,"30.3 µM, […]",24.4%
Cc1ccc(CN2CCC3(CCCN(Cc4ccc(F)c(F)c4)C3)C2)o1 (stereo not drawn),Percent Effect,"30.3 µM, […]",-12.81%
Cc1c[nH]c(CN2CCC3(CCCN(Cc4ccc(F)c(F)c4)C3)C2)n1 (stereo not drawn),Percent Effect,"30.3 µM, […]",53.74%
Cc1cc(C)n(C2CCN(S(C)(=O)=O)CC2)n1,Percent Effect,"30.3 µM, […]",-8.348%
O=C(Nc1cc(Cl)ccc1Cl)NC1CCN(C2CCOC2)CC1 (stereo not drawn),Percent Effect,"30.3 µM, […]",-19.47%
O=C(NCCn1ccnc1)N1CCCN(Cc2cccs2)CC1,Percent Effect,30 µM,32.04%
CN(C)C(=O)C1CN(c2ncccn2)CCN1C (stereo not drawn),Percent Effect,"30.3 µM, […]",10.06%
COc1nc2c(cc1C(=O)N1CCCC1c1ccccn1)CCC2 (stereo not drawn),Percent Effect,"30.3 µM, […]",15.04%
CCn1cnnc1C1CCN(C(=O)C(OC)c2ccccc2)CC1 (stereo not drawn),Percent Effect,"30 µM, 30.03 µM",25.64%
O=C(O)C(F)(F)F.c1cnc(NC2COC3(CCN(Cc4cccs4)CC3)C2)nc1 (stereo not drawn),Percent Effect,"30.3 µM, […]",-71.32%
Fc1cnc(N2CCOC3(CCN(Cc4ccsc4)CC3)C2)nc1.O=C(O)C(F)(F)F.O=C(O)C(F)(F)F,Percent Effect,"30 µM, 30.03 µM",16.14%
CN1CCN(C2COC3(CCN(Cc4ccc(F)cc4)CC3)C2)CC1.O=C(O)C(F)(F)F.O=C(O)C(F)(F)F.O=C(O)C(F)(F)F (stereo not drawn),Percent Effect,"30.3 µM, […]",32.4%
CN1CCN(C2COC3(CCN(Cc4ccsc4)CC3)C2)CC1.O=C(O)C(F)(F)F.O=C(O)C(F)(F)F (stereo not drawn),Percent Effect,"30.3 µM, […]",20.49%
O=C(O)C(F)(F)F.O=C(c1ccccc1)N1CCOC2(CCN(Cc3cccs3)CC2)C1,Percent Effect,"30.3 µM, […]",5.175%
Fc1cnc(N2CCOC3(CCN(Cc4cccs4)CC3)C2)nc1.O=C(O)C(F)(F)F.O=C(O)C(F)(F)F,Percent Effect,"30.3 µM, […]",53.49%
CCc1ccc(CN2CCC3(CC2)CC(N2CCN(C)CC2)CO3)cc1.O=C(O)C(F)(F)F (stereo not drawn),Percent Effect,"30 µM, 30.03 µM",78.58%
CN1CCN(C2COC3(CCN(Cc4cccs4)CC3)C2)CC1.O=C(O)C(F)(F)F.O=C(O)C(F)(F)F (stereo not drawn),Percent Effect,"30.3 µM, […]",53.18%
Cc1ccc(CN2CCC3(CC2)CC(N2CCN(C)CC2)CO3)s1.O=C(O)C(F)(F)F.O=C(O)C(F)(F)F.O=C(O)C(F)(F)F (stereo not drawn),Percent Effect,"30.3 µM, […]",35.32%
